Data reported in PubChem BioAssay (NCATS).
Records with an inconclusive call do not appear. Where a call stands in place of a potency, no number is given. Calls of active or inactive are those of the source. Calls follow the shape of the dose curve; as a rule, active = well fitted cell-killing curve with a large enough effect; inconclusive = small, poorly fitted or top-dose-only effect; inactive = no such curve, though single readings can be large or run the other way.
Potency is read from the fitted curve at half-maximal effect.

Experiment: qHTS of pediatric cancer cell lines to identify multiple opportunities for drug repurposing: Primary screen for MG 63 (6-TG R) cells (AID 1347105); also: nearly all actives have a fitted effect of over 50% in size
Details: MG 63 (6-TG R) viability, CellTiter-Glo, 48 h; series mostly up to 46 µM
Text: Drug repurposing or repositioning has been offered as a strategy for drug development in oncology programs. This approach has special potential for childhood cancers and other rare or orphan diseases, where the expected return on new drug development has been a disincentive to pharmaceuticals. […] In this project we exploit the poly-pharmacology of drugs to discover new indications via phenotypic screening of a panel of 19 well-characterized cell lines derived from solid tumors seen in children and adolescents. The goal is to identify approved drugs with previously unrecognized anticancer properties that has the potential to reveal new mechanisms and biological processes involved in carcinogenesis or drug resistance. We employed a titration-based paradigm (quantitative high-throughput screening or qHTS), where all compounds were tested at multiple concentrations for their effect on cell viability. Concentration-response curves (CRCs) were derived directly from the primary screen, and both potency and efficacy values were used to identify compounds with robust bioactivity profiles. We screened the NIH Chemical Genomics Center (NCGC) Pharmaceutical Collection (NPC) and Mechanism Interrogation Plate (MIPE) small molecule collections of approved and investigational compounds against these cell lines; and measured metabolically active cells after 48 hours of compound treatment as a proxy for cell viability. […] Assay Submitter: Nathalia J. Martinez, National Center for Advancing Translational Sciences, National Institutes of Health, Rockville, MD, USA; email: natalia.martinez@nih.gov Shen, M et al. Quantitative high-throughput phenotypic screening of pediatric cancer cell lines identifies multiple opportunities for drug repurposing. Oncotarget 2017 Dec 19;9(4):4758-4772. PMID 29435139.
The cells were obtained from University of North Carolina (UNC), Pediatric Preclinical Testing Program (PPT), and Coriell Institute (CI). qHTS cell viability assay: Cells were assayed in growth media at a density of 500-1,000 cells/well. Five microliters of cells were dispensed into 1,536-well, white, solid-bottom, TC-treated plates (Greiner Bio One) using a multidrop dispenser and incubated at 37 degrees C, 5% CO2, under a humidified atmosphere for 5 hours. Twenty-three nanoliters of compounds and controls (neutral control DMSO or positive control bortezomib at final concentration of 2.3 µM) were subsequently transferred by Kalypsys pintool. For primary screens, the MIPE collection was tested at 11-point dilutions (final concentrations range from 0.78 nM to 46 µM) and the NPC collection at 8-point dilutions (final concentrations range from 0.59 nM to 46 µM). Compounds tested in follow-up screens were assayed at 11-point dilutions. Cells were incubated for 48 hours, followed by addition of 3 µL of CellTiter-Glo (Promega). After a 15 min incubation at room temperature, samples were analyzed for luminescence intensity using a ViewLux High-throughput CCD imager equipped with clear filters.
In the case of `O=C(CS(=O)Cc1ccco1)NC/C=C\COc1cc(CN2CCCCC2)ccn1` (stereo not given), the Potency is reported as “inactive”.
With `Nc1c[n+](N2CCOCC2)no1` the Potency was “inactive”.
With `O=C(CCC1CCN(Cc2ccccc2)CC1)c1ccc2c(c1)NCCCC2` the Potency was “inactive”.
In the case of `CC1(C)OC(=O)Nc2ccc(Br)cc21`, the Potency is reported as “inactive”.
With `c1ccc2occc2c1` the Potency was “inactive”.
In the case of `CC(C)NC(=O)c1ccc(C=O)cc1`, the Potency is reported as “inactive”.
With `CC[N+]1(CC)CCC(=C(c2ccccc2)c2ccccc2)C1C` (stereo not given) the Potency was “inactive”.
For `O=C1CC2(CCCC2)CC(=O)N1CCNCC1COc2ccccc2O1` (stereo not given), the Potency was “inactive”.
With `CO[C@@H]1[C@@H](O[C@@H]2O[C@H](C)[C@@H](O[C@H]3C[C@@](C)(O)[C@@H](O)[C@H](C)O3)[C@H](N(C)C)[C@H]2O)[C@@H](CC=O)C[C@@H](C)[C@@H](O[C@@H]2CC[C@H](N(C)C)[C@@H](C)O2)/C=C/C=C/C[C@@H](C)OC(=O)C[C@H]1OC(C)=O` the Potency was “inactive”.
For `CCCCCCCCCCCCCC[N+](C)(C)C`, the Potency was 26.6 µM (active).
With `O=C1CCCc2c(O)cccc21` the Potency was “inactive”.
With `CCOC(=O)N1CCC(n2c(=O)[nH]c3cc(Cl)ccc32)CC1` the Potency was “inactive”.
In the case of `CCCCC(O)/C=C(C)/C=C/C=C/C(=O)N1CCCC1=O` (stereo not given), the Potency is reported as “inactive”.
With `C[C@H]1C[C@@H]2[C@H]([C@@H](O)C[C@@]3(C)[C@H]2CC[C@]3(O)C(=O)CO)[C@@]2(C)C=CC(=O)C=C12` the Potency was “inactive”.
With `O=C1Cc2cc(Cl)ccc2N1` the Potency was “inactive”.
In the case of `CN(C)CCN(Cc1ccsc1)c1ccccn1`, the Potency is reported as “inactive”.
With `CC(C)=CCC/C(C)=C/CC/C(C)=C/CCC(=O)OC/C=C(\C)CCC=C(C)C` the Potency was “inactive”.
For `OCc1cccnc1`, the Potency was “inactive”.
With `CC(Oc1c(Cl)cccc1Cl)C1=NCCN1` (stereo not given) the Potency was “inactive”.
With `NS(=O)(=O)c1cc(C(=O)NN2C[C@H]3[C@H]4CCC(C4)[C@H]3C2)ccc1Cl` the Potency was “inactive”.
In the case of `O=C(O)CCCC[P+](c1ccccc1)(c1ccccc1)c1ccccc1`, the Potency is reported as “inactive”.
For `CCCC(=O)O[C@]1(C(=O)CC)CC[C@H]2[C@@H]3CCC4=CC(=O)CC[C@]4(C)[C@H]3[C@@H](O)C[C@@]21C`, the Potency was “inactive”.
For `CCN1C(=O)c2ccccc2C1Nc1ccc(OCCN2CCCCC2)cc1` (stereo not given), the Potency was “inactive”.
For `CC1(C)S[C@@H]2[C@H](NC(=O)C(c3ccccc3)S(=O)(=O)O)C(=O)N2[C@H]1C(=O)O` (stereo not given in full), the Potency was “inactive”.
In the case of `O=C(O)c1ccccc1S`, the Potency is reported as “inactive”.
In the case of `C/C(=N/NC(=O)c1ccncc1)C(=O)O`, the Potency is reported as “inactive”.
With `O=C(C1CCCCC1)N1CC(=O)N2CCCc3ccccc3C2C1` (stereo not given) the Potency was “inactive”.
For `COC(=O)c1c(Cl)c(Cl)c(C(=O)OC)c(Cl)c1Cl`, the Potency was “inactive”.
With `CN(C)CCOC1=Cc2ccccc2Sc2ccc(Cl)cc21` the Potency was “inactive”.
For `C1N2CN3CN1CN(C2)C3`, the Potency was “inactive”.
For `OCc1c[nH]c2ccccc12`, the Potency was “inactive”.
For `CC(=O)O[C@H]1CC[C@@]2(C)C(=CC[C@@H]3[C@@H]2CC[C@]2(C)C(C(C)=O)=CC[C@@H]32)C1`, the Potency was “inactive”.
With `O=C(CCCl)NCCc1ccccc1` the Potency was “inactive”.
For `CC(C)C(=O)OCc1cccc(OC(=O)[C@@H]2N3C(=O)[C@@H](NC(=O)Cc4ccccc4)[C@H]3SC2(C)C)c1`, the Potency was “inactive”.
For `COC(=O)C1=C(C)NC(C)=C(C(=O)OCCc2ccc(N3CCN(C(c4ccccc4)c4ccccc4)CC3)cc2)C1c1cccc([N+](=O)[O-])c1` (stereo not given), the Potency was “inactive”.
In the case of `O=C(CO)[C@@H](O)[C@H](O)[C@@H](O)CO`, the Potency is reported as “inactive”.
In the case of `CCC1(c2cnc[nH]2)Cc2ccccc2C1`, the Potency is reported as “inactive”.
For `CCC(C(=O)NC(=O)NC(C)=O)c1ccccc1` (stereo not given), the Potency was “inactive”.
For `NS(=O)(=O)c1cc2c(cc1Cl)CN(C1CCCCC1)C2=O`, the Potency was “inactive”.
With `O=C(O)[C@@H](O)[C@H](O)[C@H](O)[C@@H](O)C(=O)O` the Potency was “inactive”.
